Data as given in PubChem BioAssay (NCATS).
Results filed as inconclusive are left out. The call rests on the fitted dose curve; in most records, active means well fitted inhibition curve with a large enough effect; inconclusive means small, poorly fitted or top-dose-only effect; inactive means no such curve, though single readings can be large or run the other way.

Test: Primary qHTS for small molecule stabilizers of the endoplasmic reticulum resident proteome: Secreted ER Calcium Modulated Protein (SERCaMP) assay (AID 1508630)
Conditions: SH-SY5Y GLuc-SERCaMP (Gaussia luciferase released on ER calcium loss) secretion, thapsigargin, luminescence; series mostly up to 38.4 µM; activity change, negative = inhibition: at the top concentration
Summary of the method: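 The SH-SY5Y reporter protocol was run at 3 concentrations up to 38.3 uM (primary) or 11 concentrations (follow-up): 16 h compound, 100 nM thapsigargin for 4 h, then extracellular luciferase luminescence.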
On the % scale 0 is the no-effect control and ±100 the full control effect.

Activity change, negative = inhibition, inactive:
CCCCCCCCCCCCCCCC(=O)C1=C(O)C(CO)OC1=O (stereo not given) -2.77%, Cc1nc2[nH]c(=O)[nH]c(=O)c2[nH]1 -28.5%, CN[C@H]1CCc2cc(OC)c(OC)c(OC)c2-c2ccc(N[C@@H]3CCCCNC3=O)c(=O)cc21 39.2%, C[C@@H]1CC[C@H]2[C@H](C)[C@H]3CC[C@H]4C5[C@@H](O)CC6=CC(=O)CC[C@]6(C)[C@H]5C[C@H]4C3C(=O)N2C1 (stereo not given in full) -22.9%, O=C1CC(c2ccc(O[C@@H]3OC(CO)[C@@H](O)C(O)C3O)cc2)Oc2cc(O)ccc21 (stereo not given in full) -12.8%, C[C@@H]1C(=O)CC2C(C)(C)CCC[C@]2(C)[C@@]1(O)CCc1ccoc1 (stereo not given in full) 36.1%, CC1(C)CCC[C@@]2(C)C1CC[C@@](C)(O)[C@@H]2CC[C@@](C)(O)C1CO1 (stereo not given in full) -16.2%, Cc1cc2c3c(cccc3n1)C(=O)c1ccccc1-2 13.7%, Cc1cc(O)c2c(c1O)C(=O)C(O)=C(O)C2=O -18%, CC1=CC(=O)CC(C)(C)C1(O)/C=C/C(C)=C/C(=O)O (stereo not given) 0.818%, O=C(O)C1CC[C@@](C(=O)O)(c2ccccc2)c2ccccc21 (stereo not given in full) -18.4%, C=C1CCC2[C@](C)(CO)[C@H](O)CC[C@@]2(C)[C@@H]1C/C=C1/C(=O)OC[C@H]1O (stereo not given in full) 2.56%, COc1c2ccoc2nc2c(OC)c(O[C@@H]3O[C@H](C)[C@@H](O)[C@@H](O)[C@H]3O)ccc12 -5.76%, CN1C(=O)N(C)C2=NNC=NC2(O)C1=O (stereo not given) 1.04%, O=CN1CCc2c([nH]c3ccccc23)C1c1cccc2cccnc12 (stereo not given) -6.11%, O=c1cc(-c2cc3ccccc3oc2=O)c2ccc(O)cc2o1 -21.8%, COc1cc(C/C=C\c2ccccc2)c(OC)cc1O -4.11%, Cc1cn(C2OC[C@@H](O)[C@@H]2CO)c(=O)[nH]c1=O (stereo not given in full) -0.822%, C/C=C/c1ccc(OC(C)[C@@H](O)c2ccc(O)c(OC)c2)c(OC)c1 (stereo not given in full) 12.4%, COc1ccc(C(=O)N(O)c2ccccc2)cc1 -1.43%, CCCc1c(OCC(O)COc2ccc3c(=O)cc(C(=O)O)oc3c2CCC)ccc(C(C)=O)c1O (stereo not given) -17.2%, CC1=C2C(=CO[C@H](C)[C@H]2C)C(=O)C(C(=O)O)=C1O -3.77%, C=C[C@]1(C)Cc2occ(C)c2C[C@H]1C(=C)C(=O)O 0.56%, CC1CCC2=C1C[C@H](C(C)(C)O)CC[C@@H]2C (stereo not given in full) -3.16%, COc1cc2c(cc1OC)C(/C=C/c1ccc(OC)c(OC)c1OC)=NCC2 156%, C=C1C[C@@]23CC4C5[C@@]6(C)C[C@H](O)C[C@@]57C2[C@H](O)[C@@H]1[C@H](O)[C@H]3[C@H]7N4C6 -24.2%, CC(C)=CCCC1=CC[C@H](C(=O)O)[C@H](C(=O)O)C1 -0.327%, COC(=O)C1=COC(O[C@H]2OC(CO)[C@H](O)C(O)C2O)[C@H]2C1C(=O)C[C@@H]2C (stereo not given in full) -4.03%, COc1ccccc1C1OC(=O)CC1C(=O)OC[C@@H]1CCCN2CCCCC12 (stereo not given in full) 4.32%, CC1(O)/C=C\C=C(\CO)C2CC(C)(C)C2(O)CC1 (stereo not given) -28.2%, CC1=C(C(=O)O)N2C(=O)[C@@H](NC(=O)[C@H](N)C3=CCC=CC3)[C@@H]2SC1 1.97%, O=C1N[C@@H](Cc2c[nH]c3ccccc23)C(=O)N[C@H]1Cc1c[nH]c2ccccc12 -9.12%, Cn1c(=O)c(-c2ccccc2)c(O)c2ccccc21 -26.6%, COc1cccc2c(=O)c3ccoc3n(C)c12 17.8%, C[C@@H](CN(C)C[C@H]1C(=O)O[C@@H]2C[C@@]3(C)CCC[C@]4(CO4)C3CC21)[C@H](O)c1ccccc1 (stereo not given in full) -14.7%, CC(=O)C1(C)CC2(CC(C)(C)OC2=O)C(=O)O1 (stereo not given) -23%, CC(=O)[C@@]1(O)[C@H](O)CC2C3CCC4CC(O)CC[C@]4(C)C3CC[C@@]21C (stereo not given in full) -2.54%, COc1c2c(cc3c1C(CC(O)C(C)C)N(C)CC3)OCO2 (stereo not given) 2.54%, C/C(N[C@@H]1CSCC1O)=C1/C(=O)CC2[C@@H]1C2(C)C (stereo not given in full) -8.06%, C=C1C[C@]23C[C@@]1(O)CC[C@H]2[C@@]12C=C[C@H](O)C(C)(C(=O)O1)[C@H]2[C@@H]3CC(=O)O -7.21%
